# Data as given in PubChem BioAssay.
# For some assays here: Potency and affinity values are given separately. Calls of active or inactive are those of the source.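 How the source made its calls, unless noted: active means signal rise over 3 SD above mean of control wells given weak agonist, in both repeats and first screen; inactive means the rest.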
# Columns and labels:
# [1] = tested on: TRPC4 beta (transient receptor potential cation channel C4), mouse; experiment: TRPC4 cation channel opening, retest – cell-based, Fluo4 calcium, HEK293 TRPC4beta/mu-opioid, duplicates, 10 µM, confirmation (AID 2426;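 active means fluorescence ratio normalized to control raised more than 50% in primary screen plus both repeat runs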); settings: Fluo4 calcium fluorescence, at 10 µM; stronger effect = higher value
# [2] = tested on: transient receptor potential cation channel C4 beta (TRPC4), mouse; experiment: TRPC4 cation channel opening, second retest – cell-based, second round, Fluo4, HEK293 TRPC4beta/mu-opioid, 1 µM, confirmation (AID 2461;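 active means primary screen active and over 50% activation in each of two duplicate runs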); settings: Fluo4 calcium fluorescence, at 1 µM; stronger effect = higher value
# [3] = tested on: TRPC4 (transient receptor potential cation channel C4 beta), mouse; experiment: potentiation of DAMGO EC20 TRPC4 response – cell-based, second round, Fluo-4, HEK293 TRPC4beta/mu-opioid, 1 µM, confirmation (AID 2554;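 active means primary screen hit whose fluorescence ratio, in both repeats, exceeds the weak agonist control mean by 3 SD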); settings: DAMGO EC20, Fluo-4 calcium flux, at 1 µM; stronger effect = higher value
# [4] = tested on: TRPC4 beta (transient receptor potential cation channel C4), mouse; experiment: potentiation of DAMGO EC20 TRPC4 response – cell-based, Fluo-4, HEK293 TRPC4beta/mu-opioid, confirmation (AID 2555;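 active means primary screen hit whose calcium fluorescence ratio, in both repeats, exceeds the weak agonist control mean by 3 SD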); settings: DAMGO EC20, Fluo-4 calcium flux, at 10 µM; stronger effect = higher value
# [5] = target: Short transient receptor potential channel 4 (Mus musculus) (UniProt Q9QUQ5); experiment: blockers of DAMGO-evoked TRPC4 calcium flux – cell-based, Fluo4, HEK293 TRPC4beta/mu-opioid, confirmation (AID 2636;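 active means calcium signal cut by more than 3 SD below the full-agonist control yet still positive, in both repeats and the earlier primary screen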); settings: at 10 µM; stronger effect = higher value
# [6] = target: Short transient receptor potential channel 4 (Mus musculus) (UniProt Q9QUQ5); experiment: blockers of DAMGO-evoked TRPC4 calcium flux – cell-based, second round, Fluo4, HEK293 TRPC4beta/mu-opioid, 1 µM, confirmation (AID 2637;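 active means calcium signal ratio cut to more than 3 SD under the fully stimulated control mean yet still positive, in both repeats and the primary screen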); settings: at 1 µM; stronger effect = higher value
# [7] = target: Short transient receptor potential channel 4 (Mus musculus) (UniProt Q9QUQ5); experiment: calcium entry via TRPC4 opening agents – cell-based, HEK293 TRPC4/mu-opioid, Fluo-4 calcium, dose response (AID 434937;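 active means primary screen activator hit with a dose response curve and TRPC4 channel activation at any tested dose; inactive means no activation, no dose response, or not a primary hit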)
# [8] = target: Short transient receptor potential channel 4 (Mus musculus) (UniProt Q9QUQ5); experiment: potentiation of DAMGO-evoked TRPC4 calcium signal – cell-based, HEK293 TRPC4/mu-opioid, Fluo-4 calcium, EC20 DAMGO, dose response (AID 434941;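 active means earlier screen potentiator hit that boosts the TRPC4 ion channel at some dose, with a dose response; inactive means no potentiation, no dose response, or not a prior hit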;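 further: calcium entry triggered by an EC20 dose of DAMGO at the co-expressed mu-opioid receptor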)
# [9] = target: Short transient receptor potential channel 4 (Mus musculus) (UniProt Q9QUQ5); experiment: block of DAMGO-driven TRPC4 calcium entry – cell-based, HEK293 TRPC4/mu-opioid, Fluo-4 calcium, dose response (AID 434942;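 active means primary screen inhibitor hit that blocks the TRPC4 channel at some tested dose, yielding a dose curve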)
# [10] = target: Short transient receptor potential channel 6 (Mus musculus) (UniProt Q61143); experiment: TRPC6 blockade by TRPC4 inhibitor hits – cell-based, HEK293, membrane potential dye, duplicate, selectivity assay for TRPC4 inhibitor project, confirmation (AID 434948;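 active means active in primary screen and both duplicates, each dropping signal beyond three positive-control SD with fluorescence still positive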); settings: HEK293 TRPC6, membrane potential dye fluorescence, at 10 µM, stimulated with maximal-effect acetylcholine; stronger effect = higher value
# [11] = target: Short transient receptor potential channel 6 (Mus musculus) (UniProt Q61143); experiment: TRPC6 opening by TRPC4 activator hits – cell-based, HEK293, membrane potential dye, duplicate, selectivity assay for TRPC4 activator project, confirmation (AID 434950;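 active means membrane potential signal rise above negative control mean plus 3 SD in both duplicates, also active in the earlier TRPC4 screen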); settings: HEK293 TRPC6, membrane potential fluorescence, at 10 µM; activation: stronger effect = higher value; outcome: activation
# [12] = target: Short transient receptor potential channel 6 (Mus musculus) (UniProt Q61143); experiment: positive modulators of mouse TRPC6 channel – HEK293 cells, membrane potential dye, duplicate, selectivity assay for TRPC4 potentiator project, confirmation (AID 434952;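 active means compound raising the membrane signal above positive-control mean plus 3 SD in both repeats, and a primary screen hit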); settings: HEK293 TRPC6, membrane potential dye fluorescence, at 10 µM, maximal acetylcholine added after compound; stronger effect = higher value
# [13] = target: Short transient receptor potential channel 4 (Mus musculus) (UniProt Q9QUQ5); experiment: calcium flux activators in TRPC4/5HT1a cells, counter-screen for TRPC4 activator project, cell-based, second counter screen, HEK293 TRPC4/5HT1a, Fluo-4 (AID 434977;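 active means calcium signal rise above buffer-control mean plus 5 SD in both duplicates, and also a hit in the primary screen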); settings: Fluo-4 calcium flux, at 10 µM; stronger effect = higher value
# [14] = serotonin-gated TRPC4 signal block – cell-based, second counter screen, HEK293 TRPC4/5HT1a, Fluo-4, counter-screen for TRPC4 inhibitor project, confirmation (AID 434978;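 active means primary screen active whose calcium signal fell more than 3 SD beyond the full-serotonin control mean in both duplicate plates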;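 further: serotonin given first at submaximal then at maximal dose after compound preincubation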); settings: Fluo-4 calcium flux, at 10 µM, serotonin added to trigger calcium flux; stronger effect = higher value
# [15] = tested on: TRPC4 (mouse), co-expressed with 5HT1a in HEK293; experiment: enhancement of serotonin-evoked TRPC4 response – cell-based, second counter screen, HEK293 TRPC4/5HT1a, Fluo-4, counter-screen for TRPC4 potentiator project, confirmation (AID 434979); settings: Fluo-4 calcium flux, at 10 µM, serotonin added at its EC20 dose; stronger effect = higher value
# [16] = nonspecific calcium rise without TRPC4 – cell-based, HEK293 mu-opioid receptor line, counter-screen for TRPC4 activator project, confirmation (AID 449723;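 active means hit in primary screen, with calcium signal over 5 SD above buffer well mean in both duplicates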;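 further: counter screen cells carry the mu-opioid receptor alone and lack TRPC4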); settings: HEK293 mu-opioid cells, Fluo-4 calcium fluorescence, at 10 µM; stronger effect = higher value
# [17] = nonspecific potentiation of DAMGO calcium response – cell-based, HEK293 mu-opioid receptor line, counter-screen for TRPC4 allosteric potentiator project, confirmation (AID 449724;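 active means calcium signal rise more than 3 SD above the low-dose agonist control mean, in both duplicate plates and the primary screen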); settings: HEK293 mu-opioid receptor cells, Fluo-4 calcium flux, at 10 µM, compound added before EC20 DAMGO stimulus; stronger effect = higher value
# Chain of Short transient receptor potential channel 6 (Mus musculus) (Q61143 whole entry, looked up): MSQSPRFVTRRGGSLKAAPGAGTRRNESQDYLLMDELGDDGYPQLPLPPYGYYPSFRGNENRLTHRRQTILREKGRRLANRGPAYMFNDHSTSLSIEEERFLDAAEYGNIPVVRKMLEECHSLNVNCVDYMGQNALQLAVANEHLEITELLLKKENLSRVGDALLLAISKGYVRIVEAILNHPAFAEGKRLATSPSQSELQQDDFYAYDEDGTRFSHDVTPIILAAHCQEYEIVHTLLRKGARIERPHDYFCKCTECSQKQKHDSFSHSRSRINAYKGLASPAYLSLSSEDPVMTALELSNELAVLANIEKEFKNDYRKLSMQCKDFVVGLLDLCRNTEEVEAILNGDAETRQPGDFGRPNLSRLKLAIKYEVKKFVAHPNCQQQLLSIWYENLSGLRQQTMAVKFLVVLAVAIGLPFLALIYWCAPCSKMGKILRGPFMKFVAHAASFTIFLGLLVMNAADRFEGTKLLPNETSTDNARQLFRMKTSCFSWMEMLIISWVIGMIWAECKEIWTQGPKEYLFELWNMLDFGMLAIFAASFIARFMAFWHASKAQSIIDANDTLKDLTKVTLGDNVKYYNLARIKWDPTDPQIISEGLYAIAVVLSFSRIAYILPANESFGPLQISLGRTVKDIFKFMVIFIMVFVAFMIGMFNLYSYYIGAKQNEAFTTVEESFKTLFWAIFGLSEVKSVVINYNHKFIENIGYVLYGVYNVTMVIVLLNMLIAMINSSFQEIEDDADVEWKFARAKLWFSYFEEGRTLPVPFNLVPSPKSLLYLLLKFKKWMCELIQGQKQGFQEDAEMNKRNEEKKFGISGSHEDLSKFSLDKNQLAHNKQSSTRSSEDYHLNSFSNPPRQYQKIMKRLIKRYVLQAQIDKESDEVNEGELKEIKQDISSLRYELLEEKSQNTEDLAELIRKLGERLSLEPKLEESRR
# Chain of Short transient receptor potential channel 4 (Mus musculus) (Q9QUQ5 whole entry, looked up): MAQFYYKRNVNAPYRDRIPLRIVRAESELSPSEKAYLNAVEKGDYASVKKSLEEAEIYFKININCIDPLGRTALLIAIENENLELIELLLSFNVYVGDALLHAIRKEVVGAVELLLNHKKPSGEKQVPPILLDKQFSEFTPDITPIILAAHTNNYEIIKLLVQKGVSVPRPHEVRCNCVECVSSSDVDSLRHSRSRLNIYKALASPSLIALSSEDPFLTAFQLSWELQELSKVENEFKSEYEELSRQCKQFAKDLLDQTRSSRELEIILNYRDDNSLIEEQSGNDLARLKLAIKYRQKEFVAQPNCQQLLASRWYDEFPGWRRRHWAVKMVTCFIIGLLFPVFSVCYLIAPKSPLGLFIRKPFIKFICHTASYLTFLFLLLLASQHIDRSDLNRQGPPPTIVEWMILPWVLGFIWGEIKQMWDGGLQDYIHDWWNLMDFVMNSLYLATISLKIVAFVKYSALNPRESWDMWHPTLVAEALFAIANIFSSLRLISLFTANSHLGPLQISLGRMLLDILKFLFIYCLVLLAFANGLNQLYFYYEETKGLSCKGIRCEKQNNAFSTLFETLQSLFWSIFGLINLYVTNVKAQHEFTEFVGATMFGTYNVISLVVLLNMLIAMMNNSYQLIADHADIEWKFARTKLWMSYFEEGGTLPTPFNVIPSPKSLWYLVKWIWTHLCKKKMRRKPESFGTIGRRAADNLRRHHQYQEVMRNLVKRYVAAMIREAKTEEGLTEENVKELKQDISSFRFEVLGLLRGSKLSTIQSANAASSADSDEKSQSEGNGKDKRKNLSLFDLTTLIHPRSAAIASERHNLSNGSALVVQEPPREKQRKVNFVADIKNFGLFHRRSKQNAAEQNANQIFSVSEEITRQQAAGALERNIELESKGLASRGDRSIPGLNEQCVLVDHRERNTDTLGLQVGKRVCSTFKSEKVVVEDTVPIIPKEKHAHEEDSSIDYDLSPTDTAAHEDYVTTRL
Compound,outcome [1],outcome [2],outcome [3],outcome [4],outcome [5],outcome [6],outcome [7],outcome [8],outcome [9],outcome [10],outcome [11],outcome [12],outcome [13],outcome [14],outcome [15],outcome [16],outcome [17],potentiation [3],potentiation [15],potentiation [4]
CCOC(=O)C1=C(CNCCc2ccc(Cl)cc2)NC(=O)NC1c1cccc([N+](=O)[O-])c1 (centres undefined),inactive,inactive,inactive,inactive,inactive,inactive,inactive,inactive,inactive,inactive,inactive,inactive,inactive,inactive,inactive,inactive,inactive,–,–,–
CN1CCN(c2ccc(Cl)cc2NC(=O)/C=C/c2cccc(F)c2)CC1,inactive,inactive,–,inactive,inactive,inactive,inactive,inactive,inactive,inactive,inactive,inactive,inactive,inactive,–,inactive,inactive,11% (active),41.1% (active),–
CCCC(=O)N/C(N)=N/c1nc(C)c2ccccc2n1,inactive,inactive,–,inactive,inactive,inactive,inactive,inactive,inactive,inactive,inactive,inactive,inactive,inactive,–,inactive,inactive,9% (active),10% (active),–
Cc1ccc(NC(=O)c2cccs2)cc1,inactive,inactive,inactive,inactive,inactive,inactive,inactive,inactive,inactive,inactive,inactive,inactive,inactive,inactive,inactive,inactive,inactive,–,–,–
CN1CCN(CC#CCn2c3ccccc3c3ccccc32)CC1,inactive,inactive,–,–,inactive,inactive,inactive,inactive,inactive,inactive,inactive,inactive,inactive,inactive,–,inactive,inactive,10% (active),38.7% (active),12% (active)
CC(=O)Nc1ccc(CN2CCCC(CO)(Cc3ccccc3C)C2)cc1 (centres undefined),inactive,inactive,inactive,inactive,inactive,inactive,inactive,inactive,inactive,inactive,inactive,inactive,inactive,inactive,inactive,inactive,inactive,–,–,–
O=C(NCc1ccccc1)c1ccc(S(=O)(=O)Nc2cccc(C(F)(F)F)c2)cc1,inactive,inactive,inactive,–,inactive,inactive,inactive,inactive,inactive,inactive,inactive,inactive,inactive,inactive,–,inactive,inactive,–,44.3% (active),46% (active)
